# Measurements taken from PubChem BioAssay (NCI).
# This is part of a sample that, as a whole, favours compounds with a hit. Of some 83,000 tested, about 20% had one in any assay.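 In brief: 96-well plates, 48 h treatment, single concentration, percent growth endpoint.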 Calls of active or inactive are those of the source. Rule for the calls: active = growth percent below 10; inactive = the rest.
# System: HOP-92 NSCLC
# Assay: NCI-60 one-dose screen, 48 h (100 = growth as untreated, 0 = no growth, -100 = all killed)
# Details: 10 µM unless noted
row,Structure (SMILES),growth
1,COC(=O)[C@@H]1CCCN1C(=O)[C@H]1CCCN1C(=O)[C@@H](Cc1c[nH]c2ccccc12)NC(=S)Nc1cc(C(F)(F)F)cc(C(F)(F)F)c1,80.9% (inactive)
2,Cc1ccc(F)cc1NC(=O)c1cc(Cl)ccc1Nc1ccccc1,75.9% (inactive)
3,CC1=C(C(=O)OCC2CCN(C(=O)OC(C)(C)C)CC2)[C@@H](c2cccc(C#N)c2)C2=C(CC(C)(C)CC2=O)N1,79.9% (inactive)
4,CCCCCCc1cc2cc(-c3csc(/C=C/c4ccccc4)n3)c(=O)oc2cc1O,-3.21% (active)
5,COc1ccc(Br)c(/C=C2\SC(=Nc3ccc(O)cc3)NC2=O)c1,83.2% (inactive)
6,COc1ccc(Cn2c(Br)c3c(c2Br)-c2nc(N)sc2CC3)cc1,58.5% (inactive)
7,COC(=O)c1cc2c(n1Cc1ccccc1)-c1oncc1CCC2,75.3% (inactive)
8,CCOC(=O)c1sc(-c2ccc(OS(=O)(=O)c3ccccc3[N+](=O)[O-])c(C=O)c2)nc1C,65.6% (inactive)
9,Clc1ncccc1Nc1ccc2nnc(-c3ccncc3)n2n1,110% (inactive)
10,O=C1NC(=O)C(=Cc2cn(Cc3cn(Cc4ccc(Cl)cc4Cl)nn3)c3ccccc23)C(=O)N1,92.6% (inactive)
11,CCCCCCn1c(=N)n(CC(O)COc2cccc(C)c2)c2ccccc21 (stereo not drawn),-6.11% (active)
12,O=C(Nc1ncc(Cc2cccc(C(F)(F)F)c2)s1)C1COc2ccccc2O1 (stereo not drawn),72.2% (inactive)
13,CN1C(=O)N(C)C2C1NN=c1s/c(=C\c3ccc([N+](=O)[O-])cc3)c(=O)n12 (stereo not drawn),77.6% (inactive)
